In PubChem BioAssay AID624287 (National Center for Advancing Translational Sciences (NCATS), 2012):
The whole screen tested about 340,000 compounds, of which about 420 (0.12%) were called active. Roughly 10% stayed inconclusive and do not appear here. The call rests on the fitted dose curve; in most records, active means well fitted activation curve with a large enough effect; inconclusive means small, poorly fitted or top-dose-only effect, or another doubt; inactive means no such curve, though single readings can be large or run the other way; cell line not stated here. Shown is part of a subset that was picked to be rich in actives.

experiment: qHTS for Agonist of gsp, the Etiologic Mutation Responsible for Fibrous Dysplasia/McCune-Albright Syndrome: qHTS; conditions: gsp mutant cells, cAMP HTRF, 30 min; series mostly up to 76.9 µM; activation (cAMP increase): at the top concentration; further: nearly all actives have a fitted effect of over 60% in size;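 on activation (cAMP increase): phosphodiesterase inhibitor Ro 20-1724 added with compounds to block cAMP breakdown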
Source text: McCune-Albright syndrome (MAS) is a rare disease caused by somatic mutations in Gsgsp), a widely expressed protein central in signal transduction from G-coupled protein receptors (GPCRs). The disease symptoms are diverse, owing to the fact that the patients are mosaics with varying degrees of tissue involvement. Greater than 90% of the mutations in Gs in MAS occur at the R201 position and are equally divided between R201H and R201C. The R201 residue is central in the intrinsic GTPase activity of Gs and the H and C mutations lead to loss of, or impairment of, the GTPase activity. The intrinsic GTPase activity is necessary to terminate the interaction between Gs and adenylate cyclase, and to terminate the cAMP-mediated signaling of the given GPCR pathway. Thus, these activating mutations lead to ligand-independent activation of GPCR pathways. The tissue phenotype is determined by the role of Gs in the function of a given cell, and excess Gs/cAMP signaling in that cell. For example, pituitary somatotrophs overproduce growth hormone in a growth hormone releasing hormone-independent fashion, and gigantism/acromegaly ensues. Skeletal stem cells in the bone marrow behave as if they are under constant parathyroid hormone stimulation and fail to differentiate into osteoblasts and osteocytes, and proliferate as immature osteogenic cells and lead to the marrow fibrosis of fibrous dysplasia of bone. The goal of this project is to identify molecules with stimulatory activity at gsp mutations that will not only allow for in-depth study of the underlying molecular and cellular pathophysiology, but also serve as compounds from which drugs to treat FD/MAS can be developed NIH Chemical Genomics Center [NCGC] NIH Molecular Libraries Probe Centers Network [MLPCN] MLPCN Grant: IRP-FT-DE-2011-01 Assay Submitter (PI): Michael Collins, NIDCR
1.#Seed 2000 cells/well in 6 ul DMEM 10% FBS, 1% Pen/Strep, 0.5 mg/ml G418 2.#Incubate 16-24 hr at 37C, 5% CO2, 95% humidity 3.#Aspirate leaving 1 ul residual volume 4.#Dispense 5 ul/well DPBS + 1 mM CaCl2, 0.5 mM MgCl2, 0.05% BSA, 0.005% Tween 20 5.#Aspirate leaving 2 ul residual volume 6.#Dispense 23 nl/well compounds in DMSO 7.#Dispense 1 ul/well 300 uM Ro-20174 in DMEM 10% FBS 8.#Incubate 30 min at 37C, 5% CO2, 95% humidity 9.#Dispense 1.5 ul/well HTRF reagent: cAMP-d2 in lysis buffer 10.#Dispense 1.5 ul/well HTRF reagent: anti-cAMP antibody-K in lysis buffer 11.#Incubate 30 min at room temperature 12.#Detect HTRF signal using EnVision plate reader
Potency means the concentration at half of the fitted maximal effect.

Activation (cAMP increase), inactive:
O=C(COC(=O)Cc1ccc(Cl)cc1Cl)NCc1ccco1 -9.6%
O=C(N=C1SC2CS(=O)(=O)CC2N1Cc1ccccc1)c1ccccc1 (stereo not given) -12.8%
CC(=NNC(N)=O)C1CC2CCC1CC2 (stereo not given) 23.2%
O=C(NCCS(=O)(=O)N1CCN(c2ccccc2)CC1)c1cc(=O)c2ccccc2o1 -23.3%
Cc1ccc(-c2ccc(CN3C(C(C)C)C(=O)N(Cc4cn(CCC5OCCO5)nn4)CCS3(=O)=O)cc2)cc1 (stereo not given) -37.6%
CCOc1cc(/C=N/NC(=O)c2c(C)nc3ccc(Cl)cn23)ccc1O -9.2%
CN(c1ccccc1)S(=O)(=O)c1ccc(C(=O)NCc2cccnc2)cc1 -7.68%
CCN(CC)C(=O)C1=C(C)N(Cc2ccc(OC)cc2)C(=O)C(CC(=O)NCc2ccco2)C1 (stereo not given) -33.1%
O=C1CC[C@@H](C(=O)N2CSC[C@@H]2C(=O)Nc2ccc(C(F)(F)F)cc2)N1 -72.2%
COc1ccc(C2/C(=C(/O)c3ccc(OC(C)C)cc3)C(=O)C(=O)N2CCCN2CCOCC2)cc1 (stereo not given) -42.6%
COc1ccc(C(=O)NC2=NCCS2)c(OC)c1 -28.3%
CCCCCCN1C[C@H](O)[C@@H](n2cc(C3CC3)nn2)C[C@@H]1c1ccc(Cl)cc1 -33.6%
C[C@H]1Cn2cnc(C(=O)N[C@@H](Cc3c[nH]c4ccccc34)C(=O)OC(C)(C)C)c2C(=O)N1 -4.83%
COc1ccc(CN2C[C@H]3CON(C)[C@H]3C[C@H]2c2ccc(-c3cccc(F)c3)cc2)cc1 -69.9%
O=C(NCCN1CCOCC1)c1ccc2c(c1)N(Cc1cccc(Cl)c1)C(=O)c1ccccc1S2(=O)=O -3.41%
CC1(C)OC(=O)C2=C(CC(c3ccccc3)OC2CCc2ccccc2)O1 (stereo not given) -70.3%
COC(=O)c1ccccc1N=NNc1ccc([N+](=O)[O-])cc1 -6.79%
O=C(c1ncn2c1c(=O)[nH]c1ccccc12)N1CCc2ccccc2C1 -20.5%
Cc1cnc(NC(=O)Cn2cnc3c2c(=O)n(C)c(=O)n3C)s1 0.329% [at 15.4 µM]
Cc1ccc(S(=O)(=O)N(CCc2ccccc2)c2ccc3c(c2)C2CC3CCN2C(=O)OCc2ccccc2)cc1 (stereo not given) -3.98%
COc1ccc(C(C)(C)C)cc1NC(=O)CN(C)C1=NS(=O)(=O)c2ccccc21 -29.4%
Cc1cc(C)c2c(=O)n3c(nc2c1)C(CC(C)C)NC(=O)c1cc2ccccc2cc1-3 (stereo not given) 4.39%
CCN(CC)C(=O)C1=C(C)N(Cc2ccccc2)C(=O)C(CC(=O)NC(c2ccccc2)c2ccccc2)C1 (stereo not given) -6.51%
Cc1onc(-c2ccccc2)c1-c1nnc(COC(=O)c2ccc(N(C)C)cc2)o1 -1.6%
Cc1ccc(NC(=O)COC(=O)CN2CCSC2=O)cc1F -20.3%
Cc1ccc(Cc2c(-c3ccc(C)cc3)nc3c4ccccc4ccn23)cc1 -39.7%
Cc1ccc([C@H]2N[C@]3(CCCN(Cc4ccccc4)C3=O)[C@H]3C(=O)N(Cc4ccccc4)C(=O)[C@@H]23)cc1 -54.9%
CCOC(=O)CNC(=O)CSc1ccc2nnc(-c3cccnc3)n2n1 37.7% [at 15.4 µM]
Cc1cc(Cl)ccc1C(=O)C1CCCN(C(=O)c2ccc3c(c2)OCO3)C1 (stereo not given) 0.924%
CCOC(=O)c1c(C)[nH]c(C)c1C(=O)COC(=O)/C=C/c1cccc([N+](=O)[O-])c1 -66.3%
CCn1c(SCC(=O)NCC2CCCO2)nc2ccccc21 (stereo not given) 11%
CC1C(C)N(C(=O)CCl)c2ccccc2N1C(=O)CCl (stereo not given) -0.561% [at 15.4 µM]
COc1ccc(-c2ccc(CN3C(CC(C)C)C(=O)N(Cc4cn(CC5CCCCC5)nn4)CCS3(=O)=O)cc2)cn1 (stereo not given) -11.8%
Cc1ccc(S(=O)(=O)N2C[C@H]3n4c(=O)ccc(=O)n4C[C@H](OC(=O)NC4CCCC4)[C@@]3(O)C2)cc1 14.3%
O=C1C(=O)N(CCCN2CCOCC2)C(c2ccc([N+](=O)[O-])cc2)/C1=C(\O)c1ccc2c(c1)OCCO2 (stereo not given) -0.162%
CC1(C2CC2)NC(=O)N(CC(=O)N2CCN(c3ccccc3F)CC2)C1=O (stereo not given) 0.197%
COCCn1c(SCC(=O)Nc2ccc(F)cc2F)nc2c(c1=O)SCC2 -23.6%
CCCCCCn1c(=O)n2n(c1=O)C[C@]1(OC(=O)NCc3ccc(OC)c(OC)c3)CN(S(=O)(=O)c3ccc(C)cc3)C[C@]1(O)C2 -93.1%
CCCc1c(C)nc2scc(-c3ccc(Cl)cc3)n2c1=O 4.2%
CC(OC(=O)c1ccc(NC(=O)CC#N)cc1)C(=O)Nc1ccc(S(=O)(=O)N2CCCC2)cc1 (stereo not given) -14.8%
NC(CSC(c1ccccc1)(c1ccccc1)c1ccc(-c2ccccc2)cc1)C(=O)O (stereo not given) -9.82%
CC1(c2cccc(Br)c2)NC(=O)N(CC(=O)NCCC2=CCCCC2)C1=O (stereo not given) -35.7%
OCCC1CN(Cc2ccc3nsnc3c2)CCN1C1CCCCC1 (stereo not given) 19.4%
Cc1cc(C)nc(N/N=C/c2ccc([N+](=O)[O-])o2)n1 45%
O=C(CSc1ccc(Cl)cc1)NC1CC1 -72.4%
Cc1ccc(-c2ccc(C3=CC(=O)CC(C)(C)C3=O)cc2)cc1 -42%
CCOc1ncccc1C(=O)Nc1ccc2c(c1)OCCO2 13.9%
O=S(=O)(c1cccc(C(F)(F)F)c1)N1c2ccccc2-n2cccc2C1c1cccnc1 (stereo not given) -23.7%
Cc1ccc(C(=O)N2CCCc3ccccc32)c(Cl)c1 5.11%
CN(C(=O)COc1nnc(-c2cccs2)c(-c2cccs2)n1)c1ccccc1 -47.1%
O=C1OCCC1=COCCCCOC=C1CCOC1=O -17.1%
CC(Sc1ccccc1F)C(=O)Nc1cccc(S(=O)(=O)N2CCOCC2)c1 (stereo not given) 14.1%
O=C(Cc1ccc([N+](=O)[O-])cc1)NCCS(=O)(=O)N1CCN(c2ccccc2)CC1 -24.3%
COc1ccc2c(c1)CCCO[C@]21O[C@H](CCO)C[C@H](O)[C@H]1O -64.1%
O=C(CCc1ccc(O)cc1)NN=Cc1cc(Br)ccc1O -4.34%
O=C(NCCN1CCOCC1)C1CCN(S(=O)(=O)c2ccccc2)CC1 10.7%
CCCCCCNC(=O)O[C@H]1CN(C(=O)OC(C)C)N(C(=O)OC(C)C)[C@@H]2CN(S(=O)(=O)c3ccc(C)cc3)C[C@]12O 0.103%
Cc1ccc([C@H]2N[C@]3(CCCN(CC4CCCCC4)C3=O)[C@H]3C(=O)N(Cc4ccccc4)C(=O)[C@@H]23)cc1 0.257%
NC(=O)Cc1ccc2sc(-c3ccccc3)nc2c1 -43.9%
CN(C)C(CNC(=O)c1cc(Br)c(Br)s1)c1ccco1 (stereo not given) -58.5%
COc1ccc(S(=O)(=O)N(C)C)cc1NC(=O)COC(=O)c1n[nH]c2ccccc12 -50%
CCc1ccccc1OCC(=O)Nc1nnc(C2CC2)s1 -18.6%
CC(OC(=O)c1cccnc1Cl)C(=O)NC1CCCCC1 (stereo not given) -7.18%
OCCC1CN(Cc2ccc3nsnc3c2)CCN1C1CCCC1 (stereo not given) 49.4%
CC(C)n1ncc2c(C(=O)N3CCN(Cc4cccs4)CC3)cc(C3CC3)nc21 7.9%
CNc1nc(-c2ccccc2)cc(-c2ccccc2)n1 -29%
O=C(c1ccc(CS(=O)Cc2ccccc2Cl)o1)N1CCN(c2ccccc2)CC1 (stereo not given) -29.9%
CC(=O)Nc1ccc(C=Cc2ccc([N+](=O)[O-])cc2)cc1 -3.38%
O=C(OCc1ccccc1)N1CCC2CC1c1cc(N3CCN(S(=O)(=O)c4cc(Cl)cc(Cl)c4)CC3)ccc12 (stereo not given) -22.3%
CCOC(=O)c1cc(-c2sc(NC(=O)c3ccccc3)nc2C)n(CCO)n1 -34%
O=NN(CCCl)C(=O)NCCc1cccc[n+]1[O-] -40.6%
COc1ccc(/C=C2\SC(=S)N(CCC(=O)N3CCOCC3)C2=O)cc1OC -44.9%
O=C(Nc1ccc(S(=O)(=O)Nc2ncccn2)cc1)c1cncc(Br)c1 -25.9%
O=S1(=O)CCN(C2CCCCCCCCCCC2)CC1 -79.5%
COc1ccc(CN2C(=O)C(CC(=O)NCCCCc3ccccc3)CC(C(=O)N3CCOCC3)=C2C)cc1 (stereo not given) -2.99%
CC(Sc1ccc(S(=O)(=O)N2CCN(C)CC2)cn1)C(=O)NC1CCCC(C)C1C (stereo not given) -21.5%
Cn1c(=O)c2cn(-c3cccc4ccccc34)cc2n(C)c1=O -9.96% [at 15.4 µM]
C=CCn1c(SCC(=O)CC(=O)OCC)nc2cc(C(=O)N3CCC(C(N)=O)CC3)ccc2c1=O 4.18% [at 15.4 µM]
CSc1ncnc2c1ncn2CCCNCC1CCCCC1 -41.1%
COc1ccc(Cl)cc1NC(=O)CN(C)C(=O)c1cn(-c2ccccc2)nc1-c1cccs1 4.43%
COc1ccc(-c2c3c(=O)n(C)c(=O)n(C)c3cn2NC(C)=O)cc1 3.24%
CSc1ncnc2c1ncn2CCCNCc1ccco1 -74.7%
O=Nc1c(O)cc(O)c2ccccc12 -21.6%
CCOC(=O)c1cc(-c2sc(NC(=O)c3ccccc3)nc2C)n(Cc2ccccc2)n1 1.49%
O=C(NCc1ccccc1)C1CNCC(C(=O)NCc2ccccc2)C1 (stereo not given) 4.24%
CCc1ccc(S(=O)(=O)N/N=C\c2ccc([N+](=O)[O-])o2)cc1 -10.5%

Potency, active:
COc1cccc(-n2c(=S)[nH]c3c(oc4ccccc43)c2=O)c1 15.8 µM
CCOc1ncccc1C(=O)Nc1ccc(S(=O)(=O)Nc2nc(C)cc(C)n2)cc1 10 µM
CC(=O)Nn1cc2c(=O)n(C)c(=O)n(C)c2c1 7.94 µM
O=C(O)Cc1sc(-c2ccccc2)nc1-c1cccs1 12.6 µM
Cc1cccn2c(=O)c3cc(C#N)c(=O)n(CCCN4CCOCC4)c3nc12 20 µM
C=CCn1c2ccccc2c2nnc(SCc3[nH]c(=O)[nH]c3C(=O)CCCCC(=O)OCC)nc21 2 µM
C/[N+]([O-])=C\c1ccc([N+](=O)[O-])o1 28.2 µM
O=C1C(=O)N(CCN2CCOCC2)C(c2cccc(Cl)c2)/C1=C(/O)c1ccc2c(c1)OCO2 (stereo not given) 12.6 µM
COc1cccc2c1OCC(CN1CCN(C3CCCCC3)C(CCO)C1)=C2 (stereo not given) 7.94 µM
